# Data from PubChem BioAssay AID504832 (National Center for Advancing Translational Sciences (NCATS), 2011).
# Hit rate of the full screen: of about 310,000 compounds, about 18,000 (5.8%) were called active. Not shown: some 22% with an inconclusive outcome. For the sample, actives were picked, then their nearest neighbours and some compounds at random. Values without a mark were called inactive. Calls follow the shape of the dose curve; as a rule, active = well fitted inhibition curve with a large enough effect; inconclusive = small, poorly fitted or top-dose-only effect, or another doubt; inactive = no such curve, though single readings can be large or run the other way.
# Experiment: Primary qHTS for delayed death inhibitors of the malarial parasite plastid, 48 hour incubation
# Details: P. falciparum luciferase growth in erythrocytes; series mostly up to 28.7 µM; activity change, negative = inhibition: at the top concentration
# Source text: The goal of this screen is to discover new antimalarial compounds that act by inhibiting the development of the apicoplast in the malarial parasite Plasmodium falciparum. The biochemical processes that make this organelle essential for erythrocytic stage parasites are not well understood. However, antibiotics such as azithromycin and tetracycline, which target the apicoplast translational machinery, have a potent antimalarial effect.
# We have developed a cell-based assay that measures parasite growth based on the expression of an integrated copy of a firefly luciferase reporter. To detect small molecules that cause this "delayed death" phenotype, erythrocytes infected with the luciferase-expressing parasites were incubated with compounds for either one or two generations, corresponding to 48 and 96 hours, respectively. Compounds that inhibit parasite growth in the second generation, but not the first, should be enriched in antimalarials that target the apicoplast. Growth inhibition is detected by a decrease in luciferase activity.
# Assay Provider: David Fidock and Eric Ekland, Columbia University
# Keywords: NIH Roadmap, MLPCN, MLI, MLSMR, qHTS, NCGC, qHTS, malaria, luciferase, viability
# Four microliters of culture medium (RPMI 1640 with 0.5% w/v Albumax (GIBCO), 24 mM sodium bicarbonate and 10 ug/mL gentamycin) were dispensed by a Multi-drop Combi into white solid 1536-well plates (Grenier) and 23 nL compound was added by a pin tool. Four microliters of infected erythrocytes (2% hematocrit, 0.1% parasitemia final concentration) in culture medium were dispensed and the plates incubated for 48 hours at 37 C in 5% CO2. Two microliters of luciferase detection reagent was added and luminescence was detected by a ViewLux (PerkinElmer) reader.
# % is scaled to controls: 0 for no effect and ±100 for the full control effect; potency is read from the fitted curve at half-maximal effect.
SMILES,"activity change, negative = inhibition",Potency
COc1ccc(CNc2ncnc3ccccc23)cc1,-8.38%,
O=C(COc1ccc(Cl)cc1)Nc1ccc2c(c1)OCO2,20.7%,
Cc1ccc(S(=O)(=O)N2CCN(C(=O)CSc3cc(C)ccc3C)CC2)c(C)c1,-1.45%,
COc1ccc(C(=O)ON=C2c3ccccc3-c3ccccc32)cc1OC,22.3%,
CCC(=O)Nc1nc(C)c(C(=O)Nc2cccc(Cl)c2)s1,-17%,
Cn1c(-c2ccc(F)cc2)cc2onc(-c3ccccc3Cl)c2c1=O,33.5%,
CCOC(=O)C1CCCN(S(=O)(=O)c2ccc(-n3cnnn3)c(C)c2)C1 (centres undefined),-3.15%,
O=C(COc1coc(CN2CCN(c3ccccc3)CC2)cc1=O)Nc1ccccc1F,-15.8%,
O=C(Nc1ccccc1)OCc1cn(-c2ccc(Cl)cc2)nn1,50.9%,
O=C(O)c1ccccc1CSc1nc2ccccc2s1,46.1%,
CCc1ccc(N2CC(C(=O)N3CCCCCC3)CC2=O)cc1 (centres undefined),15.9%,
NC(=O)c1cc(-c2cccnc2)nc2ccc(Br)cc12,-1.12%,
O=C(Nc1ccc(S(=O)(=O)Nc2ncccn2)cc1)C12CC3CC(CC(C3)C1)C2,5.34%,
O=C(NCCCn1ccnc1)Nc1ccc(Cl)cc1Cl,-10.3%,
COC(=O)[C@H](Cc1ccccc1)NC(=O)Nc1ccc(OC)cc1,-8.2%,
CC(Oc1ccc(Br)cc1)C(=O)NC1CCCCCC1 (centres undefined),2.7%,
Nc1cc(N)nc(SCc2cccc(F)c2)n1,59.5%,
CNc1nc(Nc2ccc(C)c(Cl)c2)nc(N)c1[N+](=O)[O-],200%,
CCN(CC)c1ccc(NC(=O)CN2CCN(c3ccccn3)CC2)cc1,-14.4%,
N#Cc1c(-c2ccccc2)c(-c2ccccc2)n[nH]c1=O,-11.1%,
Cc1cc(C)n2nc(C(=O)OC(C)C(=O)c3cc(C)c(C)cc3C)nc2n1 (centres undefined),11.2%,
COc1cccc(C(=O)OCc2cc(=O)oc3c(C)c(C)ccc23)c1OC,3.93%,
Cc1cccc(NC(=O)Nc2cccc(Oc3c(F)c(F)c(F)c(F)c3F)c2)c1,,4.15 µM (active)
CCOC(=O)c1c(-c2ccc(C)cc2)csc1/N=C(\C)C1=C(O)c2ccccc2C1=O,-24.3%,
O=C(N/N=C/c1cccc(OCc2ccccc2)c1)c1ccc(Br)o1,,9.28 µM (active)

SMILES,"activity change, negative = inhibition",Potency
CCN1CCN(C(=O)C2CCN(S(=O)(=O)c3cc(Cl)ccc3Cl)CC2)CC1,10.5%,
O=C(CN1CCOC1=O)N1CCCC(Nc2ccc(F)c(F)c2)C1 (centres undefined),0.222%,
Oc1cc2c(cc1CN1CCN(c3ccccc3)CC1)OCO2,-9.2%,
CC(=O)c1ccc(NC(=O)N[C@@H](Cc2ccccc2)C(=O)O)cc1,-11.8%,
O=C(Nc1ccc(N2C(=O)c3cccc4cccc(c34)C2=O)cc1)c1ccc(N2CCCCC2)c([N+](=O)[O-])c1,-11.8%,
CCOc1ccc(-c2noc(CCC(=O)NC3CCCC3)n2)cc1OC,1.54%,
COc1ccc(CN2CCCC(C(=O)N3CCCCC3)C2)cc1 (centres undefined),40.7%,
CCc1cccc(NC(=S)N(CCN(C)C)C2CCN(C(C)C)CC2)c1,-29.2% [at 0.00184 µM],
CCc1ccc(NC(=O)C(=O)NNC(=O)c2cccs2)cc1,74.2%,
CC1CCN(C(=O)/C(=C\c2ccccc2)NC(=O)c2ccccc2)CC1,0.253%,
COc1ccc(CCN2C(=O)C(C)=C(C)C2=O)cc1OC,11%,
Cc1ccc(-c2csc(NC(=O)C3=COCCO3)n2)cc1C,,10.4 µM (active)
CCOCCCNC(=S)Nc1ccc2nc(N3CCN(CC)CC3)cc(C)c2c1,-7.67%,
CC(NS(=O)(=O)c1ccc(Br)cc1)C(=O)NCC1CCCO1 (centres undefined),6.32%,
CC(=O)Nc1cccc(NC(=O)c2ccc3c(c2)CCN3S(C)(=O)=O)c1,11.6%,
Cc1ccc2nc(-c3cccc(Br)c3)cc(C(=O)Nn3cnnc3)c2c1,50.9%,
Cc1ccc(NS(=O)(=O)c2ccc(-c3coc(C)n3)cc2)c(C)c1,32.4%,
CC1=C(C(=O)OC2CCCCC2)C(c2ccccc2F)NC(=O)N1 (centres undefined),9.51%,
Cc1cccc(OCC(=O)NCCNC(=O)c2cccnc2)c1,5.02%,
CC(=O)N1CCc2c(sc(NC(=O)CCS(=O)(=O)c3ccccc3)c2C#N)C1,2.73%,
O=C(Nc1cccc(C(=O)N2CCCC2)c1)c1ccccc1,13.1%,
NC1=NC(=O)S/C1=C\c1ccc(O)cc1,30.8%,
O=C(COC(=O)C1CC2CCCC(C1)C2=O)NC(=O)c1ccccc1 (centres undefined),33.2%,
COc1cc(Cl)c(C)cc1NC(=O)CN1CCCCCC1,3.43%,
CCC(=O)Nc1ccc(C(=O)NNC(=O)c2ccc(Cl)cc2)cc1,0%,

SMILES,"activity change, negative = inhibition",Potency
COc1ccc(CC(=O)OC(C)C(=O)Nc2ccc(S(N)(=O)=O)cc2)cc1 (centres undefined),6%,
Cc1cccnc1CCNC(=O)C1CCC(=O)N(Cc2cccc(F)c2)C1 (centres undefined),7.78%,
CN(C)S(=O)(=O)c1ccc(N2CCCC2)c(C(=O)Nc2cccc(F)c2)c1,-17%,
Cn1c(SCC(=O)OC2CCCCC2)nnc1-c1ccc(S(=O)(=O)N2CCCC2)cc1,,2.62 µM (active)
N#CCc1ccc(NC(=O)c2ccccc2C(=O)Nc2ccc(CC#N)cc2)cc1,20.5%,
CN(C)CC(O)COc1ccc(C(C)(C)c2ccc(OCC(O)CN(C)C)cc2)cc1 (centres undefined),,5.86 µM (active)
Cc1ccc(N2C(=O)C3N=NN(CC(=O)N4N=C(c5cccc6ccccc56)CC4c4ccccc4)C3C2=O)cc1 (centres undefined),,13.1 µM (active)
CC1CCN(C(=O)CCNC(=O)c2ccccc2)CC1,78.1%,
CC(C)Cn1cnc2c1c(=O)n(CC(O)c1ccccc1)c(=O)n2CC(C)C (centres undefined),,4.65 µM (active)
COc1ccc2nc(NC3=NCN(CC4CCCO4)CN3)nc(C)c2c1 (centres undefined),,11.7 µM (active)
CCC(C)C(NC(=O)C1CCC(=O)N1C(=O)OCc1ccccc1)C(=O)NC(C(=O)N1CCCC1C(N)=O)C(C)CC (centres undefined),-37.5%,
CCOC(=O)c1ccccc1NS(=O)(=O)c1ccc(OC)cc1,-12.7%,
Cc1cc(C)c(NC(=O)C[N+](C)(C)CC(O)COc2cccc3ccccc23)c(C)c1 (centres undefined),,5.22 µM (active)
CC1=C(C(N)=O)C(c2ccc(F)cc2)n2nc(CCCO)nc2N1 (centres undefined),5.98%,
N#C/C=C\Oc1ccc(Cl)cc1N,,7.38 µM (active)
Cc1c(Cl)cccc1NC(=O)CCC(=O)N/N=C/c1ccco1,-5.06%,
CC(C)N(Cc1ccccc1)C(=S)Nc1ccc(OC(F)F)cc1,14%,
Cc1cc(C)cc(OCC(=O)NCc2cc(C)nc3ccccc23)c1,-3.96%,
COc1cc(OC)cc(C(=O)NC2CCN(C(=O)N3c4ccccc4Sc4ccccc43)CC2)c1,,13.1 µM (active)
COc1ccc(C2(CNC(=O)Cc3ccc(OC)c(OC)c3)CCCC2)cc1,17.5%,
CCN(CC)CCCNC(=S)N(CCO)Cc1cc2cc3c(cc2[nH]c1=O)OCO3,26.3%,
COc1ccc(C(=O)O)cc1S(=O)(=O)NCc1cccnc1,13.9%,
CCOC(=O)CCCNC(=O)COC(=O)/C=C/c1ccc2c(c1)OCO2,397%,
Cc1cccc(C)c1Nc1c(-c2ccccc2O)nc2ncccn12,,2.94 µM (active)
C=CCOc1ccc(/C=C/C(=O)OCC(=O)NC2CCCCCC2)cc1,26.8%,

SMILES,"activity change, negative = inhibition",Potency
O=C(NCc1ccccc1Cl)C1CCN(c2ncnc3c2nc2n3CCCCC2)CC1,-17.5%,
C=CC(COCc1ccccc1)N(Cc1ccccc1)S(=O)(=O)c1ccccc1Br (centres undefined),,9.28 µM (active)
COc1ccc(N(CC(=O)Nc2ccc(C)cc2C)S(=O)(=O)c2ccccc2[N+](=O)[O-])c(OC)c1,,9.28 µM (active)
CN(C)c1cccc(C(=O)N2CCC(n3nccc3NC(=O)C3CCOC3)CC2)c1 (centres undefined),-2.94%,
COc1cccc(N2C(=O)C3CCCN3C2c2ccc(F)cc2)c1 (centres undefined),,10.4 µM (active)
C=C1CCC(N(O)c2cc(C)on2)C(=C)CCC2C1CC2(C)C (centres undefined),,4.65 µM (active)
O=C(COC(=O)c1ccccc1Cl)NC1CCCCCCC1,16.5%,
COC(=O)c1c(NC(=O)c2ccccc2F)sc2c1C(C(=O)OC)CC2 (centres undefined),12.9%,
Cc1ccc(N(Cc2cc(=O)[nH]c3ccccc23)C(=O)CCl)cc1,,9.28 µM (active)
O=C(Cn1ccc2cc(S(=O)(=O)N3CCCC3)ccc21)NCc1ccccc1,-5.75%,
CN(CC(=O)NCc1ccncc1)S(=O)(=O)c1ccc(Br)cc1,5.28%,
C#Cc1ccc([C@@H]2C=C(C(=O)O)O[C@H](OCCCCO)C2)cc1,43.4%,
Cc1ccc2nc(Nc3ccccc3O)nc(-c3ccccc3)c2c1,,13.1 µM (active)
CCc1ccccc1NC(=O)NCCN1CCCCC1,-1.62%,
NC(=O)COc1ccc2c3c(c(=O)oc2c1)CCCCC3,25.1%,
CCCc1ccc(C(=O)COC(=O)CN2C(=O)NC3(CCCCC3C)C2=O)cc1 (centres undefined),-24.2%,
CC(=O)c1cccc(NC(=O)C2CCN(C(=O)c3ccccc3Cl)CC2)c1,2.74%,
CCc1ccc(N(CC(=O)NCc2cccnc2)S(=O)(=O)c2ccccc2)cc1,97.9%,
CC(=O)Nc1ccc(CN2CCC(Oc3ccc(C(=O)N4CCCC4)cc3)CC2)cc1,50.1%,
COc1ccc(N2CCN(C(=O)c3cccs3)CC2)cc1,-15.9%,
COc1ccc(CNS(=O)(=O)c2ccc(-c3cnc(C4CC4)o3)cc2)cc1,5.18%,
Clc1ccc(CN2CCCCCC2)cc1Cl,6.3%,
Nc1nonc1-n1nnc(C(=O)N/N=C/C2CCCCC2)c1-c1ccccc1,11.2%,
COc1ccc2c(c1)C(NS(=O)(=O)OCC(Cl)(Cl)Cl)CCC2 (centres undefined),2.43%,
